# The panel holds about 83,000 compounds, 20% with a hit somewhere; the sample as a whole holds those more often.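 Method: cells in 96-well plates; compound added at one concentration; 48 h incubation; percent growth measured; values under 10 scored active.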 Activity calls are given as the source filed them.
# System: HOP-92 NSCLC
# Assay: NCI-60 one-dose screen, 48 h (100 = growth as untreated, 0 = no growth, -100 = all killed)
# Settings: 10 µM unless noted
row,SMILES,growth
1,C=C1C(=O)O[C@H]2[C@H]1CC/C(COC(=O)CCCCCCCCC(=O)OC/C1=C/CC[C@@]3(C)O[C@H]3[C@H]3OC(=O)C(=C)[C@@H]3CC1)=C\CC[C@@]1(C)O[C@@H]21,-25.9% (active)
2,C=C1C(=O)O[C@H]2[C@H]1CCC(/C=N/c1ncc(Br)cc1N)=C\CC[C@@]1(C)O[C@@H]21,-15.2% (active)
3,O=C1CCC23OC(c4ccccc4N12)C(O)C(O)C3O (stereo unspecified),113% (inactive)

# System: NCI-H522 lung
# Assay: as above
# Settings: 10 µM unless noted
row,SMILES,growth
1,CC(C)CSc1nc(Nc2ccccc2)c(C#N)c(-c2ccc(F)cc2)n1,59.1% (inactive)
2,CCCCC(=O)Nc1c(C(=O)Nc2ccccc2)sc2nc3c(cc12)C(OC(=O)CCCC)CCC3 (stereo unspecified),77% (inactive)
3,COC(=O)[C@]1(C)CCC[C@]2(C)[C@H]3C[C@H]4C(C(C)C)=C[C@]3(CC[C@H]21)[C@@H]1C(=O)N(CCC#N)C(=O)[C@@H]14,75.3% (inactive)
4,CCN1CCN(c2ccc(NC(=O)Nc3nc4ccc(-c5ccccc5OC)cc4s3)cc2)CC1,-78.1% (active)
5,C[C@H]1[C@H](C)CC[C@]2(C(=O)OCCOCCOCC[P+](c3ccccc3)(c3ccccc3)c3ccccc3)CC[C@]3(C)C(=CC[C@@H]4[C@@]5(C)CC[C@H](OC(=O)C(Cl)Cl)C(C)(C)[C@@H]5CC[C@]43C)[C@H]12,-15.3% (active)
6,COc1ccc(/C(=N\O)c2cc(C)c(OC)c(C)c2)cc1O,-11.4% (active)
7,O=C(Nc1nccs1)c1noc2ccccc12,86.6% (inactive)
8,CCOc1ccccc1C(=O)/C=C/c1cc2ccccc2[nH]c1=O,-38.6% (active)

# — PubChem BioAssay (NCI)
